Screen size: about 53,000 sequences; about 3,700 (7%) were called active. This excerpt belongs to a sample that is enriched for actives. A number with no mark means an inactive call.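 Rule for the calls: active = gene knockdowns whose robust z-score for IL-1 alpha signal is at least 2 or at most -2, so actives lie on both sides; inactive = the rest.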
Assay: Components of the Cytosolic LPS Sensing Pathway: Gene Identification via Genome-wide siRNA Screen;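 note: robust z of the log signal after scaling to non-targeting control siRNA wells of the plate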
Settings: RAW264.7 macrophages, IL-1a HTRF, actives lie on both sides, screened at 100 nM (by protocol), cells primed 5 h with Pam3CSK4 first
Method in brief: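 Mouse macrophage line RAW264.7 is transfected with siRNA (100 nM final), grown 48h, primed with TLR ligand Pam3CSK4 5 h and given intracellular LipidA 24 h. IL-1a in supernatant is read by HTRF and viability by luminescence.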

Sequence	z-score
GGAGGAAGAGAUUUUAAACTT against Rps8	0.158
GGAAAAUCACAAUCACUUGTT against Ccdc43	-0.669
GUUUUACAAAUUCCUCCAUTT against Olfr1447	0.345
CCUUUACACGUAAAAGAAGTT against Zfp445	-0.194
GGGCUGAAUAAGGAACUGUTT against Nudt16l2	1.46
GGCCAUGGAGAACAUAUGCTT against Trpm8	-2.09 (active)
GGCUGUGGUGCUCAAUAAGTT against Clstn2	-1.29
UGUGGUGAACCCAAUGCACTT against Klk1b22	-3.28 (active)
CCGCUUUCUUGCCAUUCACTT against Olfr576	-0.266
CGAUUAUGAGCACUAUAUUTT against Ddx20	2.12 (active)
GGAUGUCAACAUUCGAGAUTT against Tmem231	0.993
GCCGUUUACGUUUAUUGUUTT against Cux2	-0.0356
GGAGGAGCUGGAGAAAACATT against Psd4	-0.43
GCGCAGGUUGGAUGAAUGUTT against Psme3	-0.433
GCUUGGGUCAUAGGGAUGATT against Olfr1288	-0.371
CGGCUGUGUGCAUUUAAAGTT against Bmpr2	0.616
GGUAGCAUAGGCUAGCAUATT against Crcp	0.0494
GGCAGAGACCACUAAUACCTT against Tmem131l	-0.881
GGAACCAAGGAUGUGAAAGTT against Rab13	-2.17 (active)
GGACGACAUGAUUUUCGAGTT against Atp1b1	-0.399
GCAAACUCAAGGCAUACAUTT against A930017M01Rik	4.27 (active)
GGGUAUUGGUUUUAGAGCATT against Emd	0.37

Sequence	z-score
CGUGUUGGAGUACAAUGAGTT against Imp3	-0.927
CGAGAAGUGCUGACUCAAUTT against Map2k3os	0.563
GGCAUGUUGAUGGGAAUUUTT against Srp9	0.536
GGAAGCUGCACGGCAACUUTT against Btn2a2	-0.132
GGUGAAUGUAGUGUUAAAATT against Cyrib	-0.204
GGUUUAGCAUCGUCCUAUATT against Crmp1	-0.495
GCAGGCCAGAGUAGUCAUGTT against Them6	0.579
GGAAUUAACGUGUUUCUGUTT against Tor1aip2	1.14
GGCAAAAUUUGUGUGCAAATT against Mrc1	1.02
GGUGAUAUGUGUGGGCUUGTT against Fahd2a	-2.06 (active)
GCUUACUUUGGAACACAAATT against Tex18	1.22
GGCAAUACGUGAAGAAAAATT against Baz1a	-0.493
GGUGAUCCAGCUUUCUUGGTT against Tiaf2	-0.351
GCACAUUUAUCCCGGUGUATT against Pnpla2	-2.01 (active)
GGAAUACGUAUACUUCAGCTT against Dipk1c	0.495
GGAACUUACACAUUUGUUCTT against Tnfsf13b	-1.11
CCAGUAUGAGAACUACGAUTT against Loxl1	-0.345
CCCUGGGUGUACAAGUCCUTT against Slc25a41	-0.084
GGAUCAUUCCUUUGGUUAGTT against Fabp5	-1.34
GGCGAUGAAGAAGUAAUUUTT against Appl2	-1.2
GGAGAAGAUGUGGAGACAUTT against Edf1	-1.3
GGAAUGACUUUUGAGACAGTT against Cyp1a1	-0.732

Sequence	z-score
GGAGACUGUAGACUUAAAGTT against Rnf25	-1.24
GGACCAAGUGGAAGAAGCATT against Nkx1-2	-2.02 (active)
GGAAACACGUCUCCUCCAUTT against Krt87	1.26
GGCUUUUAGUACUGAUAGUTT against Neu3	2.6 (active)
GGAUGGUCGAAACAAUAACTT against Stk32b	2.16 (active)
GGAAAUUCACAAACAUGGATT against Gins3	-1.76
GGCCUUUGAGGUCUACAUATT against Icam2	0.323
GGACCUGAACAAUAAGGUUTT against Tagap	-1.78
GGAAUUUGUGAAAAGAAGUTT against Aldh1a2	-0.923
CCAUUAUGGACAAUAAGAGTT against Rnf8	0.396
GCGCAGAAGAGGCUAUUAUTT against Asprv1	-0.125
GCUCUUCUCAAGUAUGACGTT against Chrna6	0.717
CCUUUGUAGGAACAAUUUATT against Phlda1	0.409
GCAACAAGAGGGCAGAAUGTT against Olfr518	-2.22 (active)
CGACAUUUGUGUUAACCAUTT against Gprc5c	-0.483
GGAAACCUACCGUUACCUATT against Kcnj5	-0.181
CGAGCUUUCUUCGUACACCTT against Dvl2	-1.74
GGAAUUGGCAUCCUUAAGCTT against Cops3	2.43 (active)
GGAAGUUUGCUCAAUCUCATT against Jarid2	1.12
GCGACCAUUUCGUUUUAGUTT against Frat1	1.07
GCAACACCUUAUGUUUCAUTT against Cab39	1.68
CCUCGUUCCUUUGAAAUCATT against Gfi1	0.255

Sequence	z-score
GGGAGAUCUUGACAAAUUCTT against Aplp1	2.32 (active)
GGUCAGAAGAGAUGCCAAUTT against Hcar1	-0.494
GGAAGAUGGAGAUCAGACGTT against Foxd4	-0.498
GGCACAAAAGAAGAUCCUGTT against Tnfaip8	-1.53
GGUUACAGAAGAAUUAGAATT against Ift57	9.9e-05
GGUGCCGAACGUGUAAUUATT against Rarb	0.936
GCUAUGACUCCAACAUGCGTT against Jaml	0.0115
CCAGAAGAACAAGGAAGUATT against Gm6460	-0.914
GGUGUCAACCAGUUGUUUUTT against Nr2c1	-1.2
GGAGAUGUACCACAAUGCCTT against Prss29	-0.128
GGUCCUUUACAUGAACCGCTT against Vps18	-0.661
GUAUGGAUGUGGAAGCCUCTT against Olfr1417	-0.77
GGAAGAAAUGAUGAAUGACTT against Chmp2a	2.36 (active)
GGAAAGAUCUACGAGAUCUTT against Unc5a	1.04
CCAAAACUAGGAAGAAACATT against Olfr716	-2.3 (active)
GGAACAGUAUAUAAGUUCATT against Hcfc2	-0.593
GGAGUUUCAACUCUUCUUCTT against Necab2	-0.576
CCUGACAGUAGUUACUAUUTT against Olfr1154	-0.945
GGAGCUCUCGAAGGAUUGUTT against Eda2r	-0.768
CGGCUUUGAAGUGGUGUAUTT against Smad9	1.66
GGUGAGUUCAUGGUUUCCUTT against Txnl4b	-0.142
CCAUGAUUAAGGGUCUCUATT against Ldha	0.111

Sequence	z-score
GGAUGCAUGGCUCAAUAUUTT against Olfr1164	2.01 (active)
GGUGUGGAGUAUGUAUGCUTT against Aplp1	-1.11
GGACUUGGAGUUUCGUAAATT against Lmnb1	2.92 (active)
GGAGCUCUUGGAUAUAAAATT against Eif4enif1	0.223
CCAAAUUGUCUCUUCUAACTT against Dnah1	0.0269
GGAAAAACUGAAACAGUUUTT against Eif3a	1.06
GGUUCCUAAGGAUGAACUUTT against Akr1c14	-0.186
GGUUUUUCUUCUGCUGGUGTT against Olfr1256	1.64
CGCACAAGUGCUUGAGUUATT against Ccdc151	1.03
GGGAAAAUAUCUCAUAUCATT against Colec10	-0.944
GGGUCAUGAAACCUACCUUTT against Hikeshi	0.182
GGAGAAAGACAACUUCCUATT against Clec7a	0.239
GCACUACAUUGUGGCUGUCTT against Itpr3	-2.57 (active)
GGAACAAGCAAGUCAAACATT against Olfr770	2.24 (active)
CCUGCCAUAGUUAGUUUUUTT against Khdc1a	7.91 (active)
GCUCGAGAUCGAAACAUACTT against Tmed5	-1.13
CGGCAACUCAACAAGCUUATT against Cbfa2t3	2.38 (active)
GGAAUAGGGAGGUAACCAGTT against Olfr1394	0.0525
GGACACUGCAAAAGAGGAGTT against Defa4	1.37
GGAGAAAUUUCUGAGAAGATT against Slc51a	-1.24
